Compounds with a hit are over-represented: about 6% of the library has one in this group of screens.
D1 antagonist: antagonists of human D1 dopamine receptor; P21728; HEK293 TREx D1 cells, calcium flux, dopamine EC80; hits give low values; activity change, negative = inhibition, % at 10 µM; 360,000 tested, 3.2% active; AID 504652; in the data active means activity change below about -30%
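HEK293 T-REx cells expressing inducible, force-coupled D1 receptor; no-wash Ca dye, 30–90 min RT. Cmpd → 180 s read at 1 Hz → EC80 DA → 180 s read.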
D1 PAM: potentiators of human D1 dopamine receptor | P21728 | HEK293 TREx D1 cells, calcium flux, dopamine EC20 potentiation | potentiation, % at 10 µM | 360,000 tested, 0.036% active; in the data active means potentiation above about 30%
D3 ag: D3 dopamine receptor (human) agonism; P35462; D3R DiscoveRx beta-arrestin cells, luminescence, 90 min; max activation, %; 410,000 tested, 0.58% active; in the data active means max activation above about 30%
Target sequence (P35462 whole entry, looked up): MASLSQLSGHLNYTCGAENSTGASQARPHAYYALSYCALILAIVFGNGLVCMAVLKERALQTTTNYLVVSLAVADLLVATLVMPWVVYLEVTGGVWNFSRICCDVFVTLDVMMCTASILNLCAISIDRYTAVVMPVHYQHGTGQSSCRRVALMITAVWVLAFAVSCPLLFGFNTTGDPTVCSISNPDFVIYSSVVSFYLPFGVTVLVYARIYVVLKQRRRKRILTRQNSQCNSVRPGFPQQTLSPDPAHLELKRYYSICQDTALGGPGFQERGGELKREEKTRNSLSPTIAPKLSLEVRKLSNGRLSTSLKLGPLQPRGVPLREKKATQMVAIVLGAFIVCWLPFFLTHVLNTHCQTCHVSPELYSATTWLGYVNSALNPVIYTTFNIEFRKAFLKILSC
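Cells at 1500/well, incubated overnight, then treated with pinned compounds (dopamine as control) for 90 min at 37 degrees C. DiscoveRx reagent added for 30 - 60 minutes at room temperature; luminescence read.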
D1 ag: activates the human D1 dopamine receptor | P21728 | HEK293 T-REx D1 cells, calcium flux, agonist mode | activation, % at 2 µM | 360,000 tested, 1% active; in the data active means activation above about 30%
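Inducible HEK293 T-REx D1 cells, force-coupled to calcium signalling, were plated at 4000 cells/well with tetracycline and held overnight at 30 C. After no-wash calcium dye loading, compound-evoked calcium rise over 180 s flagged agonists.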
DRD3 antagonist: D3 dopamine receptor (human) antagonism; 360,000 tested, 2.5% active; D3R cells, DiscoveRx beta-arrestin luminescence, antagonist mode; hits give low values; max response, negative = inhibition, %; AID 652054; in the data active means max response below about -50%
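Cells expressing the human receptor were seeded at 1500 cells/well, incubated overnight at 37 degrees C in 5% CO2, then exposed to library compounds with dopamine controls for 90 minutes at 37 degrees C before luminescent detection.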
Each line names hits and unclear results; the compound was inactive in the other large screens.

Clc1ccc2c(c1)C(N1CCNCC1)=Nc1ccccc1O2	D1 antagonist -71.2, DRD3 antagonist -117.4
CCOCCSc1c(C)cnc2c1c(=O)n(C)c(=O)n2C	none (no result: D1 antagonist, DRD3 antagonist)
S=C(Nc1ccc(Cl)cc1)NC1CC2CCCC(C1)N2C1CC1 (centres undefined)	D1 antagonist -40.8, D1 ag 134.6
O=C(Nc1cccc([N+](=O)[O-])c1)Nc1ccc2c(c1)OCCO2	D1 antagonist -40
CCOC(=O)C(=CNc1ccc2c(c1)c1ccccc1n2CC)C(=O)OCC	D3 ag 66.2
FC(F)(F)c1cc(-c2ccco2)nc(-n2nnc3ccccc32)n1	none
O=C(CNC(=O)c1cccc(Cl)c1)OC(C(=O)Nc1cc(C(F)(F)F)ccc1Cl)c1ccccc1 (centres undefined)	none (no result: D3 ag, DRD3 antagonist)
CCC(C)(C)n1nnnc1C(c1ccc(C)cc1)N1CCN(Cc2ccc3c(c2)OCO3)CC1 (centres undefined)	DRD3 antagonist -70
COc1ccc(Cn2c(C3CCCCC3)nc3c(c(=O)c4ccccc4n3C)c2=O)cc1	D1 ag 42.0
CC(C(=O)N1CCCCC1)N1C(=O)c2ccccc2C1=O (centres undefined)	none
CCCNC(=O)C1CCN(Cc2cc3ccccc3n2Cc2ccccc2)CC1	none (no result: DRD3 antagonist)
Cc1nc2ccccn2c1C(=O)/C=C/c1ccc(F)cc1	none
CO[C@@H]1[C@@H](O[C@@H]2O[C@H](C)[C@@H](O[C@H]3C[C@@](C)(O)[C@@H](OC(=O)CC(C)C)[C@H](C)O3)[C@H](N(C)C)[C@H]2O)[C@@H](CC=O)C[C@@H](C)[C@@H](O)/C=C/C=C/C[C@@H](C)OC(=O)C[C@H]1O	none (no result: D1 antagonist, D1 PAM, D1 ag, DRD3 antagonist)
Cc1ccc(NC(=O)c2ccc(CN3CC(=O)N4CCCCC4C3=O)cc2)cc1C (centres undefined)	none (no result: DRD3 antagonist)
O=C(CC1NCCNC1=O)Nc1ccccc1F (centres undefined)	none (no result: DRD3 antagonist)
CN(C)c1ccc(CN(CC2CCCO2)C(=O)COc2ccccc2Cl)cc1 (centres undefined)	none (no result: DRD3 antagonist)
O=C1CCN(CCc2ccccc2)CCN1[C@H](CSc1ccc(Br)cc1)Cc1ccccc1	DRD3 antagonist -56.9
CCOC(=O)c1cc(S(=O)(=O)Nc2ccc(Br)c(C)c2)[nH]n1	none (no result: DRD3 antagonist)
C=CCNc1nc(NCc2ccccc2)c(C#N)c2c1CN(C)CC2	DRD3 antagonist -66.2
Cc1ccc2nc(NC(=O)CSc3nccn3Cc3ccccc3)sc2c1	none (no result: DRD3 antagonist)
O=C(NCCCN1CCN(c2cccc(Cl)c2)CC1)c1cnn(-c2ccc(F)cc2)c1-n1cccc1	none (no result: DRD3 antagonist)
COc1ccc2c(c1)Sc1ccccc1N2CCN(C)C	DRD3 antagonist -81
Cc1ccc(N(C(C)C(=O)N2CCCC2)S(C)(=O)=O)cc1 (centres undefined)	D1 antagonist -32
O=C(Nc1ccncc1)c1ccc2ccccc2c1	D1 antagonist -38
COCCn1c(SCC(=O)c2ccccc2)nc2c(c1=O)SC(C)C2 (centres undefined)	none
CCC(C)[C@H]1O[C@]2(C=C[C@@H]1C)C[C@@H]1C[C@@H](C/C=C(\C)[C@@H](O[C@H]3C[C@H](OC)[C@@H](O[C@H]4C[C@H](OC)[C@H](NC(C)=O)[C@H](C)O4)[C@H](C)O3)[C@@H](C)/C=C/C=C3\CO[C@@H]4[C@H](O)C(C)=C[C@@H](C(=O)O1)[C@]34O)O2 (some centres undefined)	none (no result: D1 antagonist, D1 PAM, D1 ag, DRD3 antagonist)
Cc1cccc(Cn2c(CNS(=O)(=O)c3ccc(C(C)C)cc3)nc3cccnc32)c1	none (no result: DRD3 antagonist)
COc1ccc(CCN(C(=O)c2snc(C(N)=O)c2N)C(C(=O)NCC2CCCO2)c2ccc(F)cc2)cc1OC (centres undefined)	D3 ag 36
COc1ccc(NC(=O)NCCCN2CCC(Cc3ccccc3)CC2)cc1	DRD3 antagonist inconclusive
CCc1ccc(NC(=O)C2CCCN(c3nn4cc(-c5ccc(OC)cc5)nc4s3)C2)cc1 (centres undefined)	none (no result: DRD3 antagonist)
Oc1c(C(c2ccccc2F)N2CCC3(CC2)OCCO3)sc2nc(-c3ccco3)nn12 (centres undefined)	none (no result: D1 antagonist, DRD3 antagonist)
O=C(Nc1ccc(F)cc1Cl)C1Cc2ccccc2N1C(=O)c1ccccc1 (centres undefined)	none (no result: DRD3 antagonist)
O=C(CSc1nc2c([nH]c3ccccc32)c(=O)n1-c1ccc(Cl)cc1)NC1CCCCC1	none (no result: DRD3 antagonist)
CC(/C=N/Nc1nc2ccccc2[nH]1)=C\c1ccccc1	D1 antagonist -42
Cc1ccc(-c2csc3nc(-c4ccncc4)[nH]c(=O)c23)cc1	D1 antagonist -34
CCCCNC(=O)CCn1c(=O)c2ccccc2n(Cc2cccc(Cl)c2)c1=O	none (no result: DRD3 antagonist)
CCOc1ccccc1CNC(=O)c1ccc2nc(N3CCC(C)CC3)sc2c1	none (no result: DRD3 antagonist)
COc1ccc(CCNC(=O)c2nc(SCc3ccccc3F)ncc2Cl)cc1OC	D1 ag 33 (no result: DRD3 antagonist)
O=C(NCCc1ccc(Cl)cc1)c1cc(-c2ccccc2)n[nH]1	D1 antagonist -31 (no result: DRD3 antagonist)
O=C(CN1CCC(n2nnc3cc(F)ccc32)CC1)N1CCCc2ccccc21	DRD3 antagonist -54
CCNC(=O)c1cnc2sc(N3CCCCCC3)nn2c1=O	none (no result: DRD3 antagonist)

Source: PubChem BioAssay (National Center for Advancing Translational Sciences (NCATS))
